The nature of experiment [1]: qHTS of pediatric cancer cell lines to identify multiple opportunities for drug repurposing: Primary screen for BT-37 cells (AID 1347094). Also: potency is read from the fitted curve at half-maximal effect. A digest of the protocol: (§1)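 Viability was measured as metabolically active cells after 48 hours of treatment, read by CellTiter-Glo luminescence. Compounds were tested at multiple final concentrations, giving concentration-response curves.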
Background: In qHTS, concentration-response curves come from the screen itself.

Experiment [2] in a line: qHTS of pediatric cancer cell lines to identify multiple opportunities for drug repurposing: Primary screen for NB-EBc1 cells (AID 1347095). Also: potency is read from the fitted curve at half-maximal effect. A digest of the protocol:
as §1

The nature of experiment [3]: qHTS of pediatric cancer cell lines to identify multiple opportunities for drug repurposing: Primary screen for U-2 OS cells (AID 1347096). Also: nearly all actives have a fitted effect of over 50% in size. A digest of the protocol:
(§2)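 Cells (500-1,000/well) in growth media were settled 5 h at 37 degrees C, then given compounds for 48 h. Viability was read as CellTiter-Glo luminescence. Primary runs used MIPE at 11 points (0.78 nM-46 µM) and NPC at 8 points (0.59 nM-46 µM); follow-ups used 11 points.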

Experiment [4] in a line: qHTS of pediatric cancer cell lines to identify multiple opportunities for drug repurposing: Primary screen for BT-12 cells (AID 1347101). Also: nearly all actives have a fitted effect of over 25% in size. Also: potency is read from the fitted curve at half-maximal effect. A digest of the protocol: (§3)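 Cells (500-1,000/well) rested 5 h, then received compounds for 48 h; metabolically active cells were measured by CellTiter-Glo luminescence. Final concentrations spanned up to 46 µM (MIPE, 11-point) or 0.59 nM-46 µM (NPC, 8-point) in primary screens, 11-point in follow-ups.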

Experiment [5] can be described thus: qHTS of pediatric cancer cell lines to identify multiple opportunities for drug repurposing: Primary screen for Rh18 cells (AID 1347102). Also: nearly all actives have a fitted effect of over 65% in size. Also: potency is read from the fitted curve at half-maximal effect. A digest of the protocol:
as §2

A short description of experiment [6]: qHTS of pediatric cancer cell lines to identify multiple opportunities for drug repurposing: Primary screen for MG 63 (6-TG R) cells (AID 1347105). Also: nearly all actives have a fitted effect of over 50% in size. Also: potency is read from the fitted curve at half-maximal effect. A digest of the protocol:
as §1

Experiment [7] can be described thus: qHTS of pediatric cancer cell lines to identify multiple opportunities for drug repurposing: Primary screen for Rh30 cells (AID 1347107). Also: nearly all actives have a fitted effect of over 75% in size. Also: potency is read from the fitted curve at half-maximal effect. A digest of the protocol:
as §2

Experiment [8] in a line: qHTS of pediatric cancer cell lines to identify multiple opportunities for drug repurposing: Primary screen for Rh41 cells (AID 1347108). Also: nearly all actives have a fitted effect of over 70% in size. Also: potency is read from the fitted curve at half-maximal effect. A digest of the protocol: as §1
The nature of experiment [9]: qHTS of pediatric cancer cell lines to identify multiple opportunities for drug repurposing: Primary screen for Saos-2 cells (AID 1347097). Also: potency is read from the fitted curve at half-maximal effect; nearly all actives have a fitted effect of over 40% in size. A digest of the protocol:
as §1

A short description of experiment [10]: qHTS of pediatric cancer cell lines to identify multiple opportunities for drug repurposing: Primary screen for SK-N-SH cells (AID 1347098). Also: nearly all actives have a fitted effect of over 65% in size. Also: potency is read from the fitted curve at half-maximal effect. A digest of the protocol: as §3
A short description of experiment [11]: qHTS of pediatric cancer cell lines to identify multiple opportunities for drug repurposing: Primary screen for NB1643 cells (AID 1347099). Also: potency is read from the fitted curve at half-maximal effect; nearly all actives have a fitted effect of over 50% in size. A digest of the protocol: as §1
A short description of experiment [12]: qHTS of pediatric cancer cell lines to identify multiple opportunities for drug repurposing: Primary screen for OHS-50 cells (AID 1347103). Also: nearly all actives have a fitted effect of over 40% in size. Also: potency is read from the fitted curve at half-maximal effect. A digest of the protocol:
as §3

The nature of experiment [13]: qHTS of pediatric cancer cell lines to identify multiple opportunities for drug repurposing: Primary screen for control Hh wild type fibroblast cells (AID 1347106). Also: nearly all actives have a fitted effect of over 55% in size. Also: potency is read from the fitted curve at half-maximal effect. A digest of the protocol: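 Viability after 48 h compound treatment at 37C, 500-1,000 cells/well, read as ATP luminescence with CellTiter-Glo. Primary screens used 11-point (MIPE, 0.78 nM-46 µM) or 8-point (NPC, 0.59 nM-46 µM) final concentrations; follow-up screens used 11-point dilutions.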

The nature of experiment [14]: qHTS of pediatric cancer cell lines to identify multiple opportunities for drug repurposing: Confirmatory screen for NB1643 cells (AID 1347109). Also: nearly all actives have a fitted effect of over 45% in size. A digest of the protocol:
as §2

Experiment [15] in a line: qHTS of pediatric cancer cell lines to identify multiple opportunities for drug repurposing: Confirmatory screen for BT-12 cells (AID 1347112). Also: nearly all actives have a fitted effect of over 55% in size. Also: potency is read from the fitted curve at half-maximal effect. A digest of the protocol: as §2
The nature of experiment [16]: qHTS of pediatric cancer cell lines to identify multiple opportunities for drug repurposing: Primary screen for LAN-5 cells (AID 1347100). Also: potency is read from the fitted curve at half-maximal effect. A digest of the protocol: as §2
A short description of experiment [17]: qHTS of pediatric cancer cell lines to identify multiple opportunities for drug repurposing: Primary screen for RD cells (AID 1347104). Also: nearly all actives have a fitted effect of over 55% in size. Also: potency is read from the fitted curve at half-maximal effect. A digest of the protocol: as §1
Experiment [18] can be described thus: qHTS of pediatric cancer cell lines to identify multiple opportunities for drug repurposing: Confirmatory screen for A673 cells (AID 1347110).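 Also: potency is read from the fitted curve at half-maximal effect; cells exposed to compound for 48 h before the viability read; nearly all actives have a fitted effect of over 65% in size.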 A digest of the protocol: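 qHTS titration format: primary MIPE 0.78 nM-46 µM (11 pts), NPC 0.59 nM-46 µM; confirmation 11 pts. 48 h, CTG luminescence.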
Experiment [19] can be described thus: qHTS of pediatric cancer cell lines to identify multiple opportunities for drug repurposing: Confirmatory screen for SK-N-MC cells (AID 1347111).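 Also: cells exposed to compound for 48 h before the readout; nearly all actives have a fitted effect of over 70% in size.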 Also: potency is read from the fitted curve at half-maximal effect. A digest of the protocol: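 Metabolically active cells were quantified by ATP-dependent luminescence (CellTiter-Glo, 15 min at room temperature) following 48 h treatment. Cells had been plated at 500-1,000 per well and settled for 5 h beforehand.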

A short description of experiment [20]: qHTS of pediatric cancer cell lines to identify multiple opportunities for drug repurposing: Confirmatory screen for LAN-5 cells (AID 1347113). Also: nearly all actives have a fitted effect of over 65% in size. Also: potency is read from the fitted curve at half-maximal effect. A digest of the protocol: as §2

Inconclusive results are not listed. Calls of active or inactive are those of the source. Calls follow the shape of the dose curve; as a rule, active = well fitted curve in the direction sought with a large enough effect; inconclusive = small, poorly fitted or top-dose-only effect, or another doubt; inactive = no such curve, though single readings can be large; an effect the other way counts as inactive or inconclusive.

For `CCN(CC)CCOc1ccc(C(=C(Cl)c2ccccc2)c2ccccc2)cc1`, the Potency entry in experiment [1], in experiment [2], in experiment [3], in experiment [4], in experiment [5] and in experiment [6] was “inactive” throughout. Besides, the Potency result in experiment [7] and in [8] was “inactive” each time.
Regarding `C[C@H](NC(=O)C(=O)Nc1ccccc1C(C)(C)C)C(=O)N[C@@H](CC(=O)O)C(=O)COc1c(F)c(F)cc(F)c1F`, the Potency result in experiment [1], in [2], in experiment [10], in [5], in experiment [12] and in experiment [13] was “inactive” throughout. In addition, in experiment [7], the Potency entry was “inactive”. The Potency in experiment [9] was 18.7 µM (active); in experiment [11], 9.35 µM (active); in [6] it was 14.8 µM (active).
On to `CC=C(C)C(=O)O[C@H]1C(C)=C[C@]23C(=O)[C@@H](C=C(CO)[C@@H](O)[C@]12O)[C@H]1[C@@H](C[C@H]3C)C1(C)C`, for which the Potency is 24.3 µM (active) in [1], 14.8 µM (active) in [2], 0.296 µM (active) in [9] and 21.7 µM (active) in experiment [12]. In addition, the Potency result in experiment [10], in [7], in experiment [14] and in [15] was “inactive” throughout.
Regarding `COc1cc2nc(-c3ccc(N4CCN(C)CC4)cc3)nc(NCCN3CCOCC3)c2cc1OC`, the Potency in [1] is 3.06 µM (active); in [2], 1.48 µM (active); in experiment [9], 0.296 µM (active); in [10], 4.82 µM (active); in experiment [11], 1.87 µM (active); in experiment [16] it was 18.7 nM (active). For the same compound, the Potency in experiment [4] was 0.153 µM (active); in experiment [5] it was 0.235 µM (active); in experiment [12], 0.0544 µM (active); in experiment [17] it was 41.8 nM (active); in experiment [6], 1.48 µM (active); in experiment [13], 3.32 µM (active). Besides, the Potency in experiment [7] was 46.9 nM (active); in experiment [8], 0.296 µM (active); in experiment [18] it was 0.208 µM (active); in [15], 233 nM (active).
Take `CC(=O)Nc1ccc([C@H](C)C(=O)Nc2ncc(C(C)C)s2)cc1`: the Potency in experiment [1] is 4.32 µM (active); in [2], 2.35 µM (active); in experiment [9], 4.18 µM (active); in [11], 1.18 µM (active); in [4], 1.22 µM (active); in experiment [5], 7.43 µM (active). Besides, the Potency in experiment [12] was 3.85 µM (active); in experiment [17], 4180 nM (active); in experiment [8] it was 7.43 µM (active); in experiment [18], 2.61 µM (active); in experiment [19], 8.27 µM (active); in experiment [15] it was 3690 nM (active). In [20], the Potency was 3.69 µM (active). Further, in experiment [7], the Potency result is “inactive”.
As for `CC(=O)Oc1cc2c(s1)CCN(C(C(=O)C1CC1)c1ccccc1F)C2` (centres undefined), the Potency is 1.09 µM (active) in experiment [1]; 3.72 µM (active) in experiment [2]; 3.06 µM (active) in experiment [4]; 1.37 µM (active) in experiment [12]; 1.04 µM (active) in experiment [18]. Besides, the Potency entry in [17], in [13], in [7], in [14], in experiment [19] and in experiment [15] was “inactive” each time. Besides, the Potency entry in experiment [20] was “inactive”.
For the compound `CN(C)Cc1cccc(N=C(c2ccccc2)c2c(O)[nH]c3cc(C(=O)N(C)C)ccc23)c1`, the Potency is 15.3 µM (active) in experiment [1]; 18.7 µM (active) in experiment [2]; 11.8 µM (active) in experiment [9]; 6.85 µM (active) in [4]; 17.2 µM (active) in [12].
In the case of `O=C(O)C(O)Cc1ccc(O)c(O)c1` (centres undefined), the Potency entry in experiment [1], in experiment [3], in experiment [10], in experiment [4], in experiment [5] and in [12] was “inactive” throughout. In addition, the Potency result in experiment [17], in [6], in experiment [13], in experiment [7] and in experiment [8] was “inactive” throughout.

The record behind these values is PubChem BioAssay (NCATS).
